Assay results: PMC4336329 (PLoS ONE, 2015)
Screen size: about 310,000 compounds; about 14,000 (4.5%) showed an effect of 50% or more. The effect is printed as a negative number. Many of the other results were omitted from the sample, so strong results are more common in it than they were.

target: human ether-à-go-go-related gene (hERG) potassium channel (human, UniProt Q12809); assay: primary screen, population patch clamp on CHO cells stably expressing hERG; higher = less effect of the substance
Sequence (Q12809 whole entry, looked up): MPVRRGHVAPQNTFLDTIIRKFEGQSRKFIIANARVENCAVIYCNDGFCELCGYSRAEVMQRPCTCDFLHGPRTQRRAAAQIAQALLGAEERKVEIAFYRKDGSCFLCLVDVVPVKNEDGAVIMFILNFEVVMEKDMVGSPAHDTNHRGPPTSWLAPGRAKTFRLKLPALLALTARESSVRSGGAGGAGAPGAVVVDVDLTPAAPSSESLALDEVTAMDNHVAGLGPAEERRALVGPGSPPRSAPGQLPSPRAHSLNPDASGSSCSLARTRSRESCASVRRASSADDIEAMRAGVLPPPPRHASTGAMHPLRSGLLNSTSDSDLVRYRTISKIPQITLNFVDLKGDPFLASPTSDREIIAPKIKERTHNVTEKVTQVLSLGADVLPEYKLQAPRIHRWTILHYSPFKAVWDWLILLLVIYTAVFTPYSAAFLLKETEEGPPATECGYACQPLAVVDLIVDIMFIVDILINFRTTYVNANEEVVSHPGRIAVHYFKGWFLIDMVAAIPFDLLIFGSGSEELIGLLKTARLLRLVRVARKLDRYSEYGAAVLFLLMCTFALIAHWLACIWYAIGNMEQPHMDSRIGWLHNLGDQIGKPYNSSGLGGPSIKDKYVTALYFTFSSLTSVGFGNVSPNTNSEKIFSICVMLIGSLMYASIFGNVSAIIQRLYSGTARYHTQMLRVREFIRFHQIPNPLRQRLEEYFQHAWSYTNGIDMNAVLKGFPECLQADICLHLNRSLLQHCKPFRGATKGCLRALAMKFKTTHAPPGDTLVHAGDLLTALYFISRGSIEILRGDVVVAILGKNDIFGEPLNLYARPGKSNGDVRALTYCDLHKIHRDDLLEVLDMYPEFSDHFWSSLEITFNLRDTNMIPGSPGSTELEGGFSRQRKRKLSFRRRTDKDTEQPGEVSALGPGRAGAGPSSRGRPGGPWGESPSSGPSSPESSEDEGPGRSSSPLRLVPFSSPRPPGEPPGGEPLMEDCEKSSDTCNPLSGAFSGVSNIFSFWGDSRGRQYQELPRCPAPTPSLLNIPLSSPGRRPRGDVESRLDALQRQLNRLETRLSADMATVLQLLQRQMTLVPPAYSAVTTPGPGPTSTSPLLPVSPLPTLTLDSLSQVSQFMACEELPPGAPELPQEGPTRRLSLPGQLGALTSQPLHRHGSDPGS
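Further: peak tail current of the secondary pulse compared with the same well before compound.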

| Compound | hERG current change (%, negative = inhibition) at 10uM |
| --- | --- |
| CCc1cc(=O)oc2cc(C)cc(OC(C)C(=O)NCc3cccnc3)c12 (stereo not shown) | -32.9% |
| COc1ccc(-c2nc3ccccc3c(=O)n2N)cc1 | -13.7% |
| Cc1ccc(C2(c3ccccc3)NC(=O)N(CC(=O)N(C)C3CCS(=O)(=O)C3)C2=O)cc1C (stereo not shown) | -22% |
| O=C(O)c1cc(C(F)(F)F)nc2ccccc12 | 3.92% |
| Clc1ccccc1-c1ccc(/C=N/n2cnnc2)o1 | -24.1% |
| COc1ccc(S(=O)(=O)N2CCOCC2)cc1NC(=O)c1sccc1C | -3.22% |
| CCN1CCN(c2ccccc2NC(=O)C(C)Oc2ccc(C(C)=O)cc2)CC1 (stereo not shown) | -51.6% |
| Cc1cc(N2CCN(C)CC2)nc2ccc(NC(=S)NCCC(C)C)cc12 | -51.2% |
| O=C(CSc1nnc(C2CC2)n1C1CC1)Nc1cccc(Br)c1 | -75.1% |
| Cc1ccc(-n2c(O)c(C=NCc3ccccn3)c3ccccc3c2=O)cc1 | -3.79% |
| O=C(Nc1ccccc1Cl)Oc1ccc(Cl)cc1Cl | 12.8% |
| CC(C)NCc1nnc(-c2ccc(Cl)cc2)o1 | 15.9% |
| CS(=O)(=O)c1ccc2nc(NC(=O)c3ccc(N4C(=O)CCC4=O)cc3)sc2c1 | 6.3% |
| OCCC1CN(Cc2ccc3cc(Cl)ccc3n2)CCN1Cc1ccsc1 (stereo not shown) | -65% |
| COc1ccc(CCNC(=S)Nc2cc(C)ccc2C)cc1 | -15.9% |
| Cc1ccc(-n2cccn2)c([C@@H]2C[C@H]3CN(C)C(=O)[C@]34CCCN24)c1 | -61.1% |
| Cc1c(C(=O)N2CCN(c3ccc(F)cc3)CC2)sc2nc(-c3ccccc3)cn12 | -13.4% |
| Cc1ccc(N2C(=O)c3cccc4c(C(=O)O)ccc(c34)C2=O)cc1 | 8.57% |
| CC(=O)c1sc(NC(=O)C2CC(=O)N(Cc3ccccc3)C2)nc1-c1ccccc1 (stereo not shown) | -15% |
| COc1ccccc1C1=NCc2nnc(CSC)n2-c2ccc(Cl)cc21 | -19.1% |

| Compound | hERG current change (%, negative = inhibition) at 10uM |
| --- | --- |
| Cl.NC1C=CC=C(C(=O)O)C1 (stereo not shown) | 3.23% |
| OCCC1CN(Cc2cccc3nonc23)CCN1C1CCCCC1 (stereo not shown) | -5.74% |
| O=C(NCc1ccco1)/C(=C\C=C\c1ccccc1)NC(=O)c1ccco1 | -38.3% |
| O=C(NCCc1cn2ccccc2n1)c1cc(COc2ccc3ncccc3c2)on1 | -65.7% |
| O=C(O)c1cccc2c(-c3ccccc3)c(-c3ccccc3)[nH]c12 | 18.5% |
| CCc1[nH]c(=S)c(C#N)c(-c2ccccc2)c1C(=O)OC | 25.5% |
| CCN1C(=O)C2(C(C(=O)c3ccc(C)o3)=C(O)C(=O)N2CCCN2CCOCC2)c2ccccc21 (stereo not shown) | 0.0517% |
| COc1ccc(OCC2NCCc3cc(OC)c(OC)cc32)cc1 (stereo not shown) | -8.93% |
| COc1ccc(-c2nn(-c3ccccc3)cc2/C=C2/SC(=S)N(Cc3ccco3)C2=O)c(C)c1 | 8.73% |
| C=CCN1C(=Nc2cccnc2)SCC1(O)c1ccc(C)cc1 (stereo not shown) | 4.64% |
| CCOC(=O)N1CCC(NC(=O)CC2C(=O)NCCN2Cc2ccccc2F)CC1 (stereo not shown) | 11.8% |
| CC(=O)Nc1ccc(S(=O)(=O)N2CCC(N3CCCC3)CC2)cc1 | 13.2% |
| CCC(=O)Nc1ccc(N2CCOCC2)c(S(=O)(=O)Nc2ccc(Cl)cc2)c1 | -25.2% |
| CC(COc1ccccc1)N1CCC(CO)(Cc2ccccc2)CC1 (stereo not shown) | -50.6% |
| CC(=O)Nc1ccc(S(=O)(=O)Oc2ccc(C(=S)N3CCCCC3)cc2)cc1 | -16.6% |
| Cc1cc(NC(=O)c2cc3n(n2)C(C(F)(F)F)CC(c2ccco2)N3)no1 (stereo not shown) | 4.63% |
| O=C(Nc1ccccc1N1CCOCC1)c1ccc(Cl)c(S(=O)(=O)NCc2ccco2)c1 | -51.8% |
| CCOC(=O)C(C(=O)OCC)C1CCS(=O)(=O)C1 (stereo not shown) | 14.4% |
| COc1ccc(S(=O)(=O)N2CCOCC2)cc1NC(=O)CCc1nc2ccccc2c(=O)[nH]1 | 21.5% |
| O=C(CCS(=O)(=O)c1cccc2nonc12)Nc1ccc(Br)cc1 | 7.91% |

| Compound | hERG current change (%, negative = inhibition) at 10uM |
| --- | --- |
| Cc1c(OC(C)C(=O)NC2CC(C)(C)NC(C)(C)C2)ccc2c3c(c(=O)oc12)CCC3 (stereo not shown) | 12.5% |
| CCN1CCN(c2ccc(S(=O)(=O)N3CCOCC3)cc2NC(=O)COc2ccc(F)cc2Cl)CC1 | -24.4% |
| NC(=O)N1N=C2/C(=C/c3ccccc3)CCCC2C1c1ccccc1 (stereo not shown) | -17.1% |
| CCCCNC(=O)c1cn(C)c2ccc(S(=O)(=O)N3CC(C)CC(C)C3)cc2c1=O (stereo not shown) | 1.55% |
| COc1ccc(-n2c(SCc3nnc(-c4ccccc4)o3)nnc2-c2ccccc2)cc1 | -29.5% |
| CCOC(=O)C1(Cc2cccc(OC)c2)CCN(CCO)CC1 | -54.3% |
| CCOC(=O)C1CCN(C(=O)C2CCCN(S(=O)(=O)c3ccc(OC)c(Cl)c3)C2)CC1 (stereo not shown) | -67.2% |
| Cc1cc(C)n2nc(SCC(=O)Nc3ccccc3C)nc2n1 | 1.88% |
| Cc1ccc(-c2nc3ccccc3c(=O)n2-c2ccc(O)cc2)cc1 | -3.92% |
| C=C[C@@]1(C)CC(=O)[C@]2(O)[C@@]3(C)[C@@H](O)CCC(C)(C)[C@@H]3[C@H](OC(C)=O)[C@H](O)[C@@]2(C)O1 | 7.62% |
| CCc1c(C)nc2ncnn2c1N1CCC(C(=O)Nc2cccc(C(C)=O)c2)CC1 | -22.6% |
| CCOc1ccc(CN2CCN(Cc3cc4c(cc3Cl)OCO4)CC2CCO)cc1 (stereo not shown) | -73.3% |
| CC(=NCCCn1ccnc1)c1c(O)n(C)c(=O)n(C)c1=O | -9.42% |
| Cc1ccccc1N1CCN(CC(=O)Nc2ccccc2C(=O)NC2CC2)CC1 | -62.4% |
| Cc1cc(F)ccc1N1CCC(N2CCN(C(C)C)C(CCO)C2)CC1 (stereo not shown) | -24.7% |
| CC(C(=O)OCC(=O)Nc1cccc(S(=O)(=O)N2CCOCC2)c1)N1C(=O)c2ccccc2C1=O (stereo not shown) | -58% |
| Cc1cc(Cl)ccc1OCC(=O)NNC(=O)c1ccco1 | 8.38% |
| Cc1cc(OC(C)C(=O)NCc2ccncc2)c2c(C)cc(=O)oc2c1 (stereo not shown) | -49.2% |
